# Test results: PubChem BioAssay (NCATS)
# Unmarked numbers belong to inactive results. The call rests on the fitted dose curve; in most records, active means well fitted activation curve with a large enough effect; inconclusive means small, poorly fitted or top-dose-only effect; inactive means flat fitted curve, though single readings scatter.
# Experiment: Confirmation and Secondary Assay for Modulators of Hemoglobin Beta Chain Splicing at IVS2 705 locus (AID 930);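 further: HeLa cells stably expressing the EGFP-705 splicing reporter; % of control where 0% means no effect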
# Conditions: HeLa EGFP-705 splicing reporter, GFP fluorescence, 48 h; series mostly up to 46.1 µM; activation: at the top concentration
# Outline: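 Splice-correction reporter: EGFP cDNA split by beta-globin intron 2 bearing the 705 mutation, stably in HeLa. Compound incubation 2 days, 37C; fluorescent objects 5-250 µm summed per well.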
row,Compound,activation
1,NS(=O)(=O)c1cc(C2(O)NC(=O)c3ccccc32)ccc1Cl (centres undefined),1.43%
2,CNCc1ccccc1,-1.12%
3,Cc1onc(-c2ccccc2)c1-c1ccc(S(N)(=O)=O)cc1,0.366%
4,CC(=O)NCc1c(I)c(NC(C)=O)c(I)c(C(=O)O)c1I,-1.31%
5,Cc1c(NC(C)C)c(=O)n(-c2ccccc2)n1C,2.4%
6,Nc1ccc(C(=O)Oc2ccccc2)c(O)c1,-0.3% [at 38.3 µM]
7,O=c1[nH]cnc2nc[nH]c12,-0.247% [at 38.3 µM]
8,NCc1ccc(S(N)(=O)=O)cc1,-0.279%
9,CN1CCCN=C1COC(=O)C(O)(c1ccccc1)C1CCCCC1 (centres undefined),2.09%
10,NS(=O)(=O)c1cc2c(cc1C(F)(F)F)NCNS2(=O)=O,4.1%
11,NC(=O)c1ccc([N+](=O)[O-])cc1Cl,-0.131%
12,O=C(O)c1cc(=O)c2ccccc2o1,3.31%
13,COc1ccc2cc(CCC(C)=O)ccc2c1,-0.988%
14,CCS(=O)(=O)CCn1c([N+](=O)[O-])cnc1C,0.629%
15,C/C=C/C(=O)N(CC)c1ccccc1C,-1.16%
16,COc1ccccc1OCC(O)CO (centres undefined),0.583%
17,O=C(Cn1ccnc1[N+](=O)[O-])NCCO,-0.0199% [at 38.3 µM]
18,O=C1c2cccc(O)c2C(=O)c2c(O)cccc21,0.499% [at 38.3 µM]
19,Cc1c(NC(=O)c2cccnc2)c(=O)n(-c2ccccc2)n1C,-0.0618%
20,CC(C)=CCC/C(C)=C/CO,0.428%
21,C[N+]1(C)CCCC(OC(=O)C(O)(c2ccccc2)c2ccccc2)C1 (centres undefined),1.15%
22,Cc1[nH]c(C)c(Cl)c(=O)c1Cl,2.28%
23,Cc1cccc(Nc2ccccc2C(=O)O)c1C,1.73%
24,O=C(CCBr)N1CCN(C(=O)CCBr)CC1,1.31%
